Experiment [1] in a line: NCI Yeast Anticancer Drug Screen. Data for the rad50 strain (AID 155).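 Also: 0% = growth of vehicle-only cultures of the same strain.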 The note with it: S. cerevisiae rad50 strain growth inhibition; at 50.0 µM; active compounds read high. The gist of the method:
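Yeast carrying a defined DNA repair defect were exposed to test compounds, and growth was compared with vehicle-treated controls to give percent inhibition.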

A short description of experiment [2]: NCI Yeast Anticancer Drug Screen. Data for the mec2-1 strain (AID 157). The settings on record: S. cerevisiae mec2-1 strain, at 50.0 µM, active compounds read high. The gist of the method: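 Strain: mec2-1 (DNA repair/cell cycle alteration). Compound exposure, then growth measured; inhibition expressed relative to vehicle.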
A short description of experiment [3]: NCI Yeast Anticancer Drug Screen. Data for the sgs1 mgt1 strain (AID 161).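 Also: 0% = growth of cultures given vehicle only.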 The note with it: S. cerevisiae sgs1 mgt1 strain, at 50.0 µM, active compounds read high. The gist of the method: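 Inhibition of yeast growth, normalised to vehicle-treated controls, is reported for a strain bearing genetic alterations in DNA damage repair.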
A short description of experiment [4]: NCI Yeast Anticancer Drug Screen. Data for the cln2 rad14 strain (AID 165).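 Also: 0% = growth equal to vehicle treated cultures.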 The note with it: S. cerevisiae cln2 rad14 strain, at 50.0 µM, active compounds read high. In outline: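 Compounds are applied to the cln2 rad14 yeast strain, and growth is then compared with that of vehicle-treated cultures to give inhibition.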
Experiment [5] in a line: NCI Yeast Anticancer Drug Screen. Data for the bub3 strain (AID 167). The settings on record: S. cerevisiae bub3 mutant strain, at 50.0 µM, active compounds read high. In outline:
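Compounds were applied to a genetically altered yeast strain carrying a cell-cycle control defect. Growth inhibition was scored against vehicle-treated controls.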

A short description of experiment [6]: NCI Yeast Anticancer Drug Screen. Data for the mlh1 rad18 strain (AID 175). The settings on record: S. cerevisiae mlh1 rad18 strain growth inhibition; at 50.0 µM; active compounds read high. The gist of the method:
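Read-out is yeast growth inhibition, calculated against vehicle-only controls. The compound was applied to a strain engineered with DNA damage repair alterations.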

About 79,000 compounds went through this panel and 15% of them were active in at least one assay; those are over-represented in the sample as a whole. A number with no mark means an inactive call. Activity calls are given as the source filed them. Rule as the data show it: active = growth inhibition above about 70%; inactive = the rest.

For `CCCCCCNc1ncnc2c1cnn2C`, the growth inhibition in experiment [1] is 5.3%; in experiment [2] it was 6.85%; in experiment [3], 1.45%; in experiment [4], -17.9%; in experiment [5], 38.7%; in experiment [6], 3.4%.

With `CC(CO)C1C[C@H](O)[C@@]2(C)CC(=O)C=C(CO)[C@@H]2C1` (stereo partly specified), the growth inhibition was 35% in experiment [1]; 22.6% in experiment [2]; -3.55% in experiment [3]; 25.9% in experiment [4]; -7.15% in experiment [5]; -46% in experiment [6].

With `O=C(c1ccccc1)c1nc2ccc(Cl)cc2cc1C(Br)Br`, the growth inhibition in experiment [1] is 17.9%; in experiment [2], -2.75%; in experiment [3], 25.1%; in experiment [4], 15.1%; in experiment [5], 28.8%; in experiment [6] it was 17.9%.

Consider `CCCCCCCCOC(=O)C(C)OC(C)=O` (stereo unspecified), for which the growth inhibition in experiment [1] was 17.2%; in experiment [2], 2.05%; in experiment [3], 2.3%; in experiment [4], 13.8%; in experiment [5], 12.3%; in experiment [6] it was 12.1%.

For the compound `CC1CC2(CCC1OCc1ccccc1)OCCO2` (stereo unspecified), the growth inhibition is 0.25% in experiment [1]; -6.85% in experiment [2]; -2.3% in experiment [3]; 2.2% in experiment [4]; 13.3% in experiment [5]; -1.7% in experiment [6].

For `Cc1c2c(n3c(nc4ccccc43)c1C#N)N(c1ccc(Cl)cc1)CC2`, the growth inhibition in experiment [1] is 1.1%; in experiment [2], -1.3%; in experiment [3], -10.8%; in experiment [4] it was 7.35%; in experiment [5], -6.4%; in experiment [6] it was -15.3%.

With `O=C1NC2Cc3ccccc3C(C2)O1` (stereo unspecified), the growth inhibition is 2.8% in experiment [1]; -0.9% in experiment [2]; 1.85% in experiment [3]; -1.95% in experiment [4]; 15.9% in experiment [5]; 11.8% in experiment [6].

For `CC(=O)NC1=C(N2CCC2C)C(=O)c2ccccc2C1=O` (stereo unspecified), the growth inhibition in experiment [1] is -2.4%; in experiment [2] it was 0.8%; in experiment [3] it was 6.15%; in experiment [4] it was -4.4%; in experiment [5] it was -43.9%; in experiment [6], -11.4%.

`CCOC(=O)c1[nH]c(C)cc1C`: the growth inhibition was 2.95% in experiment [1]; -15.9% in experiment [2]; -7.55% in experiment [3]; -18.2% in experiment [4]; -22.4% in experiment [5]; -0.9% in experiment [6].

As to `CCCCCCCCCCCCCCCCCCCCCCOC(=O)CCC(=O)OCCCCCCCCCCCCCCCCCCCCCC`, the growth inhibition was 17.2% in experiment [1]; -44.3% in experiment [2]; 17.4% in experiment [3]; -0.95% in experiment [4]; -10.8% in experiment [5]; 5.75% in experiment [6].

For `C/C=C(\c1ccccc1)N1CCOCC1`, the growth inhibition is 17.9% in experiment [1]; -9.15% in experiment [2]; -8.6% in experiment [3]; -37.5% in experiment [4]; 7.1% in experiment [5]; 5.25% in experiment [6].

`C=CCc1cc(C(=O)C(=O)c2cc(CC=C)c(OC(C)=O)c(OC)c2)cc(OC)c1OC(C)=O`: the growth inhibition is 3.2% in experiment [1]; 6.75% in experiment [2]; 6.45% in experiment [3]; 6.8% in experiment [4]; -5.85% in experiment [5]; 8.25% in experiment [6].

Regarding `C/C(=C\c1ccccc1)C(O)S(=O)(=O)O` (stereo unspecified), the growth inhibition in experiment [1] is 4.5%; in experiment [2], -0.35%; in experiment [3], -2.9%; in experiment [4], 11.9%; in experiment [5], -12.1%; in experiment [6], -4.55%.

Consider `CCCCCCn1c(=O)c(N(C)C)c(C)n(C)c1=O`, for which the growth inhibition in experiment [1] is -36.1%; in experiment [2] it was -3.5%; in experiment [3], -9.05%; in experiment [4], 46%; in experiment [5] it was 17.7%; in experiment [6], -23.4%.

Take `O=C(ON(Cc1ccccc1)Cc1ccccc1)c1ccccc1`: the growth inhibition in experiment [1] is -7.8%; in experiment [2] it was 1.95%; in experiment [3], 20.4%; in experiment [4] it was -14.8%; in experiment [5], 28.1%; in experiment [6] it was 10.8%.

On to `Cc1cc2c(C)nn(Cc3ccc(Cl)cc3Cl)c2c(C#N)c1C`, for which the growth inhibition in experiment [1] was 18.2%; in experiment [2], -14.8%; in experiment [3], 24.9%; in experiment [4], 20.1%; in experiment [5], 5.8%; in experiment [6], 31.6%.

Regarding `CN(C)C=NCCN1CCOCC1`, the growth inhibition in experiment [1] was 9.3%; in experiment [2], 15.1%; in experiment [3] it was 26.8%; in experiment [4], 5.55%; in experiment [5], -7.1%; in experiment [6], -47.6%.

For `Cc1ccc(NC(=O)C(Br)C(Br)c2ccccc2)cc1Cl` (stereo unspecified), the growth inhibition in experiment [1] is 94.2% (active); in experiment [2], 95.8% (active); in experiment [3] it was 96.6% (active); in experiment [4] it was 95.2% (active); in experiment [5], 94.7% (active); in experiment [6] it was 95.8% (active).

Take `CCOC(=O)C(=O)N1Cc2cc3c(cc2C2CC(O)C(O)CC21)OCO3` (stereo unspecified): the growth inhibition in experiment [1] is -8.2%; in experiment [2], -3.9%; in experiment [3], -1.1%; in experiment [4] it was 6.05%; in experiment [5], 2.85%; in experiment [6], 5.85%.

Turning to `CC1([N+](=O)[O-])C(=O)C2(N3CCCC3)CCCC2C1c1ccccc1` (stereo unspecified), the growth inhibition in experiment [1] is 0.5%; in experiment [2], 8.4%; in experiment [3], -10.9%; in experiment [4], -2.25%; in experiment [5], 8.3%; in experiment [6], -9.35%.

For the compound `CC1(CN2CCCCC2)COC(c2ccccc2)(c2ccccc2)OC1`, the growth inhibition is -8.1% in experiment [1]; -8.85% in experiment [2]; -13.6% in experiment [3]; -36.1% in experiment [4]; 5.75% in experiment [5]; -0.9% in experiment [6].

For the origin of these results see PubChem BioAssay (NCI).
